Compounds with a hit are over-represented: about 0.69% of the library has one in this group of screens.
E coli growth-1: inhibitors of Escherichia coli growth; OD600, 23 h; hits give low values; OD600 absorbance (test concentration not listed); 330,000 compounds, 0.21% hits;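 active means OD600 absorbance below the run mean of sample wells minus 3.6 SD, in any replicate, cut at about 0.56 in these data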
phage Ecoli inh: E. coli growth loss with phage present. growth absorbance. inhibition, % at 11.9 µM. 360,000 compounds, 0.26% hits. AID 651602; in the data active means inhibition above about 11%
Tat transport: inhibitors of E. coli Tat protein transport; AID 488895; E. coli MC4100 TorA-mCherry Tat export, fluorescence; 340,000 compounds, 0.036% hits; inhibition, % at 10 µM;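 active means mean replicate inhibition at least 50% and at least half of replicates individually reaching 50%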;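 further: exported cargo escapes ClpAP degradation while cytoplasmic cargo is degraded and loses fluorescence; 0% = median of neutral control wells and 100% = median of NaSCN control wells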
PfHsp90 set2: reduces growth (ATP signal) of yeast expressing P. falciparum Hsp90; 310,000 compounds, 0.32% hits; inhibition, % at 9.4 µM; S. cerevisiae expressing PfHsp90, BacTiter-Glo ATP, 48 h; yeast lacking PDR1 and PDR3 efflux regulators;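 active means every replicate shows inhibition above about 80%, whatever the replicate mean, limit read from the data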;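 further: 0% = DMSO neutral controls and 100% = 20 µM radicicol positive controls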
AddAB inh: less growth of phage-infected E. coli with AddAB. E. coli expressing H. pylori AddAB, absorbance growth. inhibition, % at 11.9 µM. 330,000 compounds, 0.29% hits. AID 435030; in the data active means inhibition above about 12%;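 further: 0% = vehicle wells of infected cells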
E coli growth-2: reduces bacterial viability in AddAB counter-screen; 330,000 compounds, 0.27% hits; inhibition, % at 11.9 µM; E. coli V3065 growth, OD600 absorbance, 18 h;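 active means inhibition above the campaign's mean inhibition across all tested compounds plus 3 SD, cut at about 9.9% in these data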;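 further: uninfected addAB+ strain grown without phage in ampicillin broth; 0% = DMSO wells and 100% = ciprofloxacin 0.95 µg/ml wells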
* marks the source's active call; other numbers are inactive results; nt = not tested or not shown.

SMILES	E coli growth-1	phage Ecoli inh	Tat transport	PfHsp90 set2	AddAB inh	E coli growth-2
CC(=O)N(C(C)=O)N1C(=O)/C(=C/c2ccc(Cl)cc2)SC1=S	0.701	nt	-5.6	113.9*	1.2	-0.2
S=C(NCc1cccnc1)Nc1ccc(Cl)c(Cl)c1	0.493	10.4	-12.2	nt	10.8	11.3*
Cc1cccc(OCC(=O)NCC(=O)NN=Cc2ccccc2)c1	0.7	nt	nt	nt	nt	nt
CCCC(CN1CCCC1CN1C(N)=NCC1Cc1ccccc1)N1CC(Cc2ccccc2)N(CCc2ccc(Cl)c(Cl)c2)C1=N (configuration not stated)	0.0615*	nt	nt	nt	nt	nt
COc1ccc(CCN2C(=O)C=CC2=O)cc1OC	nt	-0.5	-10.0	104.4*	nt	nt
CC(C)Oc1ccc(C(=O)/C=C2/C(=O)Nc3ccccc32)cc1	0.702	-0.4	-4.6	106.7*	-1.6	-1.0
Cc1ccc(NC(=O)Nc2ncccc2C)cc1	0.709	3.9	9.6	15.8	3.8	2.2
O=C(/C=C1\C(=O)Nc2ccccc21)/C=C1\C(=O)Nc2ccccc21	0.509*	-0.7	2.1	-19.3	nt	nt
Cc1ccc(/C=N/NC(=O)C2(C)CC2(Br)Br)cc1 (configuration not stated)	nt	1.5	2.7	-0.5	-0.2	2.5
COc1ccc(NC(=O)C2CCCN2S(=O)(=O)c2cccc3cccnc23)c(OC)c1 (configuration not stated)	0.662	2.6	-3.3	101.8*	4.3	-1.3
CN=C1SC(CC(=O)Nc2ccc(F)cc2F)C(=O)N1N=C(C)c1cccc(OCC(=O)O)c1 (configuration not stated)	0.675	nt	nt	nt	nt	nt
COc1ccc2cc(C(=O)C3CCCN(C(=O)Cc4c(C)noc4C)C3)ccc2c1 (configuration not stated)	0.544*	-1.9	-1.7	1.5	1.1	-2.3
CCC[C@@H](CN1CCC[C@H]1CN1C(N)=NC[C@@H]1Cc1ccccc1)N1C[C@@H]([C@H](C)CC)N(CCc2ccc(Cl)c(Cl)c2)C1=N	nt	nt	0.1	4.9	7.3	2.6
C[C@@H](CN1CCC[C@H]1CN1C(N)=NC[C@@H]1Cc1ccccc1)N1C[C@@H](Cc2ccccc2)N(CCc2ccc(Cl)c(Cl)c2)C1=N	nt	nt	65.8*	-3.2	7.3	6.0
COc1ccccc1NC(c1cccnc1)c1ccc2cccnc2c1O (configuration not stated)	0.738	7.5	-0.6	9.7	6.4	-3.0
Cc1ccc(C)n1N1C(=O)/C(=C\c2ccc(Cl)cc2)SC1=S	0.677	1.6	-9.3	12.6	-1.5	-0.4
Cn1c(SCC=Cc2ccccc2)nnc1-c1cnccn1	0.674	nt	nt	nt	nt	nt
CCCCCCCCCn1c2c(c(=N)c3c1CCC3)CCCC2	0.43*	nt	29.6	0.1	nt	nt
O=[N+]([O-])c1cc(C(F)(F)F)ccc1N1CCN(S(=O)(=O)c2ccc3ccccc3c2)CC1	0.543*	-1.6	-1.2	1.3	2.8	0.4
CCCC=C1CCCOC(C(=O)NCc2cc(C)n(C)n2)(C(F)(F)F)C1 (configuration not stated)	0.715	nt	nt	nt	nt	nt
S=C(NCc1ccc(Cl)cc1)Nc1ccccc1	0.665	5.0	-10.1	-4.0	0.0	0.3
CCOC(=O)N/N=C/C(Cl)=C/c1ccccc1	nt	2.2	5.4	3.4	9.3	12.6*
CCCCCCSc1ccc(C2N[C@@](Cc3ccccc3)(C(=O)OC)C3C(=O)N(C)C(=O)C23)cc1OC (some centres not stated)	0.712	nt	nt	nt	nt	nt
CN(C)C(=NO)c1c(Cl)cccc1Cl	0.658	nt	nt	nt	nt	nt
O=C(O)c1ccccc1NC(c1ccccc1)c1ccc2cccnc2c1O (configuration not stated)	nt	9.7	12.1	121.1*	nt	nt
SMILES	E coli growth-1	phage Ecoli inh	Tat transport	PfHsp90 set2	AddAB inh	E coli growth-2
Cc1ccc(S(=O)(=O)CC(=O)Nc2ncc([N+](=O)[O-])s2)cc1	0.639	-0.9	4.1	-3.9	0.2	-2.5
COc1ccc(C=NNC(=O)c2cc[n+]([O-])cc2)cc1OC	0.713	nt	nt	nt	nt	nt
O=[N+]([O-])c1ccc(C=NNS(=O)(=O)c2ccc(F)cc2)o1	0.438*	nt	nt	nt	nt	nt
O=C(CCn1cnc(-c2ccccc2)c1-c1ccccc1)NN=Cc1ccc(O)cc1	0.676	nt	nt	nt	nt	nt
COc1cc(/C=C/C(=O)c2ccc([N+](=O)[O-])o2)ccc1O	nt	4.5	-11.2	111.7*	9.9	5.8
COc1ccc(-n2c(Cc3cccn3C)nnc2SCC(=O)Nc2ccccc2)cc1	0.772	2.4	0.8	-13.3	7.0	-1.6
COc1ccccc1/C=C/C=Nn1c(-c2cc(C)[nH]n2)n[nH]c1=S	0.646	nt	nt	nt	nt	nt
CCCCCCCCN1C(CC(=O)O)c2cc(C(F)(F)F)ccc2S1(=O)=O (configuration not stated)	0.653	nt	nt	nt	nt	nt
CCOC(=O)/C(=C/c1ccc(N2CCC(c3ccccc3)=N2)cc1)C(C)=O	0.733	nt	10.4	106.3*	nt	nt
O=C(COc1ccc(Cl)cc1)NC1=NN(c2ccccc2)C(=O)C1	0.715	0.9	-8.3	124.8*	-1.4	-0.9
O=C(N/N=C\c1c(O)ccc2ccccc12)c1ccc(O)cc1	nt	0.2	2.8	-2.1	6.0	-3.4
NC1=NCC(Cc2ccc(O)cc2)N1CCCCC1CCCCC1 (configuration not stated)	0.45*	nt	nt	nt	nt	nt
O=C(NN=Cc1ccco1)c1cccc(N2Cc3ccccc3C2)c1	0.701	nt	nt	nt	nt	nt
O=C(NN1C(=O)c2ccccc2NC1c1ccc([N+](=O)[O-])o1)c1ccc(Br)cc1 (configuration not stated)	0.687	4.9	-1.6	-13.0	3.1	1.9
CC[n+]1c(/C=C/c2c[nH]c3ccccc23)ccc2cc(C)ccc21	0.463*	-0.8	-2.0	24.1	nt	nt
C[N+](C)(C)CCOP(=O)(O)OP(=O)([O-])OCC1OC(n2ccc(N)nc2=O)C(O)C1O (configuration not stated)	0.671	nt	nt	nt	nt	nt
O=C1C=CC(=O)N1CCNc1ncc(C(F)(F)F)cc1Cl	0.639	5.8	-4.8	101.2*	nt	nt
CC1c2cccc(O)c2C(O)=C2C(=O)C3(O)C(O)=C(C(N)=O)C(=O)C(N(C)C)C3C(O)C21 (configuration not stated)	0.067*	nt	nt	nt	nt	nt
O=C(Nc1cc(Cl)ccc1-n1cncn1)c1ccc([N+](=O)[O-])s1	0.66	nt	-6.7	114.4*	5.4	3.5
